# Reference: publication PMC7862700, “An all-to-all approach to the identification of sequence-specific readers for epigenetic DNA modifications on cytosine”
# How the values were obtained:
# Assay in all cases: DAPPL (digital affinity profiling via proximity ligation, sequencing); 10 mM Tris-HCl pH 7.5, 50 mM NaCl, 1 mM DTT, 4% glycerol, room temperature, 30 min; GST-TFs on glutathione beads, 16-mer random dsDNA library, 0.1% formaldehyde crosslink after washing; high values mean tight binding
# FLI1 = target: T1, FLI1 (Homo sapiens, UniProt Q01543 1-452); conditions: protein: recombinant; tags: N-terminal GST; dsDNA, one strand shown
# T1 sequence: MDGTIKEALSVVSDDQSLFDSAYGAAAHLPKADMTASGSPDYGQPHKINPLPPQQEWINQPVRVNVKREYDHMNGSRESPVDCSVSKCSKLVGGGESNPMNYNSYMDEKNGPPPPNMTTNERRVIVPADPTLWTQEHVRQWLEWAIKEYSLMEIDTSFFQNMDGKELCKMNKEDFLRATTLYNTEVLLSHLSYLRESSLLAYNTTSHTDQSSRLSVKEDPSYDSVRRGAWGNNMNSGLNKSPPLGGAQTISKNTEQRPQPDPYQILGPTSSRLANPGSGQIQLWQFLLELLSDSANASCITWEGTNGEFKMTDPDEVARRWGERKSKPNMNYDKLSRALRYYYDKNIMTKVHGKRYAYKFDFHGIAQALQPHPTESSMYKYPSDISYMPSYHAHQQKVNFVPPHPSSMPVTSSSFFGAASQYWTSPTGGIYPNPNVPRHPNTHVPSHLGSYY
# How it was run: (§1)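 Pools were built from human transcription factors expressed in yeast as GST fusions, captured on glutathione beads and DNA-barcoded, along with a tag-only sample. Incubation with 200 nmole of a 16-mer random double-stranded DNA library lasted 30 min at room temperature in Tris/NaCl/DTT/glycerol buffer, and was followed by washing, 0.1% formaldehyde crosslinking, proximity ligation, PCR amplification and Illumina NextSeq500 sequencing. Binding signal is the quotient of each hexamer's read frequency for a factor and its frequency for the tag-only sample.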
# ELK1 = target: T2, ELK1 (Homo sapiens, UniProt P19419 1-428); conditions: protein: recombinant; tags: N-terminal GST; dsDNA, one strand shown
# T2 sequence: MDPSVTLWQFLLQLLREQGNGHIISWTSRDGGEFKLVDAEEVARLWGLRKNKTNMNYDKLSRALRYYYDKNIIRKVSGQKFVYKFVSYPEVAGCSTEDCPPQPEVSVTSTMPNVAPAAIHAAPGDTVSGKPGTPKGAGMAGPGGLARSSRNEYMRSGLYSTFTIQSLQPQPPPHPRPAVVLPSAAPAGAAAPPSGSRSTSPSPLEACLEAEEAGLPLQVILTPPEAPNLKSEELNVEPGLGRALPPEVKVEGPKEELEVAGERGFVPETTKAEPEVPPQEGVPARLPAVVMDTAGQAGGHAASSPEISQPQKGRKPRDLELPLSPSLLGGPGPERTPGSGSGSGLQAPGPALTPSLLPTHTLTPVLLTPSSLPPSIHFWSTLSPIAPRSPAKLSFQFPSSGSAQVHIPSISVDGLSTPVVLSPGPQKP
# How it was run: as §1
# GABPA = target: T3, GABPA (Homo sapiens, UniProt Q06546 1-454); conditions: protein: recombinant; tags: N-terminal GST; dsDNA, one strand shown
# T3 sequence: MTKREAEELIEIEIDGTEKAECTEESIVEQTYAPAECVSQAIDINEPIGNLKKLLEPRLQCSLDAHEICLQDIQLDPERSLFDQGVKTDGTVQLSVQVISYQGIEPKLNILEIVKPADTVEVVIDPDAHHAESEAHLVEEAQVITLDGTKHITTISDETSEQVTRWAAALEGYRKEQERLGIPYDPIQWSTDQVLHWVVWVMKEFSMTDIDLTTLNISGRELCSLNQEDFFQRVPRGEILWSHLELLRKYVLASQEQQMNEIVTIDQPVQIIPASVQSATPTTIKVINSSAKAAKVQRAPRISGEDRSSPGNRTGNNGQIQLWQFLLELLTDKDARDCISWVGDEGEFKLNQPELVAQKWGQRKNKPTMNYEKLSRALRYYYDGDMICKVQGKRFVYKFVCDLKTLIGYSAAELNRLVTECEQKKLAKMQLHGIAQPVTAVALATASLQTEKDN
# How it was run: as §1
# ERG = target: T4, ERG (Homo sapiens, UniProt P11308 1-479); conditions: protein: recombinant; tags: N-terminal GST; dsDNA, one strand shown
# T4 sequence: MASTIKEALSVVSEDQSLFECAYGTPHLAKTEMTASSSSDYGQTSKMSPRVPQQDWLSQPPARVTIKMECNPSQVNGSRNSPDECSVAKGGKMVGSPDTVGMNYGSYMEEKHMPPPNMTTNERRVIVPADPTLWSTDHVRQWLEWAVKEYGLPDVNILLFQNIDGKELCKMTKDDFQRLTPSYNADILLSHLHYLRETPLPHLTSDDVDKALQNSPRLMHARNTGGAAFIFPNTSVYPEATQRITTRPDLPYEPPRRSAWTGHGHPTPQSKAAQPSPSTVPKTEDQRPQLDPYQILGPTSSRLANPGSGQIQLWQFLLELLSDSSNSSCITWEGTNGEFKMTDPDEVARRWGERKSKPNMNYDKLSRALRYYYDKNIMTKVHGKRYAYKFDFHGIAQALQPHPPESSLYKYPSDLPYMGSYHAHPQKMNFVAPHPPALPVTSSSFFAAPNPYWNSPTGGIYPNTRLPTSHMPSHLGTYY
# How it was run: as §1
# ELF1 = ELF1 (Homo sapiens, UniProt P32519 1-619); conditions: protein: recombinant; tags: N-terminal GST; dsDNA, one strand shown
# Sequence of ELF1 (P32519 whole entry): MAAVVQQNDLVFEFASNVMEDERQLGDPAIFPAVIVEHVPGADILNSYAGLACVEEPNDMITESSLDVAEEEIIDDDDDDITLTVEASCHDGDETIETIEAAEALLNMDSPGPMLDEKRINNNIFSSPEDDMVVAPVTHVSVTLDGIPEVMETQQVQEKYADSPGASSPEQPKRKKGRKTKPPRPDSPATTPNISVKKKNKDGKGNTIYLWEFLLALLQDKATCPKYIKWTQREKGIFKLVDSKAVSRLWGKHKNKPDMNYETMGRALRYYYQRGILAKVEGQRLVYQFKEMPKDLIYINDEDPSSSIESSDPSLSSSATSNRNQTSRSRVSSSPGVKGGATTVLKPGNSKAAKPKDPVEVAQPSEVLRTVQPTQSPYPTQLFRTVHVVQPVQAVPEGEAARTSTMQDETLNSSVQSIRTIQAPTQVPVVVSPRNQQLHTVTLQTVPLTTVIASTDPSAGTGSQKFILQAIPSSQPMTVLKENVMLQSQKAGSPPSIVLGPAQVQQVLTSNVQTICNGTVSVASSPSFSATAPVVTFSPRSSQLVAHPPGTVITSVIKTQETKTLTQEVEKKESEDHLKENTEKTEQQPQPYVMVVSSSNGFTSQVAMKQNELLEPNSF
# How it was run: as §1
# EHF = target: T5, EHF (Homo sapiens, UniProt Q9NZC4 1-300); conditions: protein: recombinant; tags: N-terminal GST; dsDNA, one strand shown
# T5 sequence: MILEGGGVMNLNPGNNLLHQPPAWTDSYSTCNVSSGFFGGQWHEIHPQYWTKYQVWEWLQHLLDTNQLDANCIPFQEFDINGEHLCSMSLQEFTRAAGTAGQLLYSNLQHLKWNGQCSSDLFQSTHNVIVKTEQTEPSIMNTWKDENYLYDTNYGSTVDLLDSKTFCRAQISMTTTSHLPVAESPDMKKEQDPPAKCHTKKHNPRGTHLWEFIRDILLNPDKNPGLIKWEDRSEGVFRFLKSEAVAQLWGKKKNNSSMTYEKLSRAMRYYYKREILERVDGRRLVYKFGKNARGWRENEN
# How it was run: as §1
# SPI1 = SPI1 (Homo sapiens, UniProt P17947 1-270); conditions: protein: recombinant; tags: N-terminal GST; dsDNA, one strand shown
# How it was run: as §1
# SPIB = SPIB (Homo sapiens, UniProt Q01892 1-262); conditions: protein: recombinant; tags: N-terminal GST; dsDNA, one strand shown
# Sequence of SPIB (Q01892 whole entry): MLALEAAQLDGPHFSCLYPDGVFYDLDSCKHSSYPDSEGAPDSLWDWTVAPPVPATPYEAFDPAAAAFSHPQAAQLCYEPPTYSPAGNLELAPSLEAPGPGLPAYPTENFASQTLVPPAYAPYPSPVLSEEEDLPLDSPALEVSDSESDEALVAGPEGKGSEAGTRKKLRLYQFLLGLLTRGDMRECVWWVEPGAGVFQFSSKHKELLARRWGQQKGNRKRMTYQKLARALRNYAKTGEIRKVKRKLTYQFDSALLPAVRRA
# How it was run: as §1
# ELK3 = target: T6, ELK3 (Homo sapiens, UniProt P41970 1-407); conditions: protein: recombinant; tags: N-terminal GST; dsDNA, one strand shown
# T6 sequence: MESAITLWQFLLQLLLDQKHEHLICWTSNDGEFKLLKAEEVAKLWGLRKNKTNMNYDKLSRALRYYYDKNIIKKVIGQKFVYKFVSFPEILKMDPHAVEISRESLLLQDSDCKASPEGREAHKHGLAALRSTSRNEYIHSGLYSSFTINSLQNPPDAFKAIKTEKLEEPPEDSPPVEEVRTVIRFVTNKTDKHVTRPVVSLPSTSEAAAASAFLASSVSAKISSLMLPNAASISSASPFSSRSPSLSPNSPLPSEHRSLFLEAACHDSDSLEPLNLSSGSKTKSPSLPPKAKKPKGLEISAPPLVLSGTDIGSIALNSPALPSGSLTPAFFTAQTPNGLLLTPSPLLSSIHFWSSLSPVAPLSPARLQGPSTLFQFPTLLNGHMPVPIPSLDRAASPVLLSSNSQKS
# How it was run: as §1
# FEV = target: T7, FEV (Homo sapiens, UniProt Q99581 1-238); conditions: protein: recombinant; tags: N-terminal GST; dsDNA, one strand shown
# T7 sequence: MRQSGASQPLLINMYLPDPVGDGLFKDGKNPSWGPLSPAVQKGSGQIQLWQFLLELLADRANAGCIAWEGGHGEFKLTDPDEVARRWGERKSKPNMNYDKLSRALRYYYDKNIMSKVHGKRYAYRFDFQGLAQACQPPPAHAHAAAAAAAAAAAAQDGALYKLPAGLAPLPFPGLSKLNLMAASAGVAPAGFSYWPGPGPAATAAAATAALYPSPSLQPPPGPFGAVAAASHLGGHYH
# How it was run: as §1
# ETV5 = ETV5 (Homo sapiens, UniProt P41161 1-510); conditions: protein: recombinant; tags: N-terminal GST; dsDNA, one strand shown
# Sequence of ETV5 (P41161 whole entry): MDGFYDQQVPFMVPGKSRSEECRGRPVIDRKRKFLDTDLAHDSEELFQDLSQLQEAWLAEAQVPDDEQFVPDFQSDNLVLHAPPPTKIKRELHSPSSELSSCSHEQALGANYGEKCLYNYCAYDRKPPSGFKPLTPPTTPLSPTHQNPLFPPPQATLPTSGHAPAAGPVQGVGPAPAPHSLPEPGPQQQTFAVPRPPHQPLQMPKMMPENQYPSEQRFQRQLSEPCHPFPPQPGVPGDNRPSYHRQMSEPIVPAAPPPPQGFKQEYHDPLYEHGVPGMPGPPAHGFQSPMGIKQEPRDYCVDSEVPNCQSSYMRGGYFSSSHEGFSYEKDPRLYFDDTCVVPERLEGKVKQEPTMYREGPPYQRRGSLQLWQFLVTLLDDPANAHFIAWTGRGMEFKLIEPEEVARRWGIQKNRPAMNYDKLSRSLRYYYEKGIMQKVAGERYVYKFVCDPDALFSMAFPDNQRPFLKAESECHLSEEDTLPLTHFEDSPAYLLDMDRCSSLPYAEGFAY
# How it was run: as §1
# HSF1 = HSF1 (Homo sapiens, UniProt Q00613 1-529); conditions: protein: recombinant; tags: N-terminal GST; chain copies: 3; dsDNA, one strand shown
# Sequence of HSF1 (Q00613 whole entry): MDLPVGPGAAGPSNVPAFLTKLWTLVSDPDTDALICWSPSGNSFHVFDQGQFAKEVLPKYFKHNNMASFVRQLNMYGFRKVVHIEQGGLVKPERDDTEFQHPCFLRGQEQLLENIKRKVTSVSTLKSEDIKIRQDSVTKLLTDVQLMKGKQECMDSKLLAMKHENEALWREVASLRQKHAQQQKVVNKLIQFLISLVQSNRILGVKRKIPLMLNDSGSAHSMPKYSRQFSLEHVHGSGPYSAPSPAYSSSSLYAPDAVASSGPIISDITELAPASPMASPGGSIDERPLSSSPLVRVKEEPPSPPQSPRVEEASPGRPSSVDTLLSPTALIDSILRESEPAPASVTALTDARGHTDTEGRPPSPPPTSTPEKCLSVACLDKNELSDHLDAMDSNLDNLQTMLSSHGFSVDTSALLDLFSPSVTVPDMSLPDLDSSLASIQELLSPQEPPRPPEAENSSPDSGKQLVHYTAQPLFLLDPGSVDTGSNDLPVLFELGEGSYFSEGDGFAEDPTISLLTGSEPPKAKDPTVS
# How it was run: as §1
# SPIC = target: T8, SPIC (Homo sapiens, UniProt Q8N5J4 1-248); conditions: protein: recombinant; tags: N-terminal GST; dsDNA, one strand shown
# T8 sequence: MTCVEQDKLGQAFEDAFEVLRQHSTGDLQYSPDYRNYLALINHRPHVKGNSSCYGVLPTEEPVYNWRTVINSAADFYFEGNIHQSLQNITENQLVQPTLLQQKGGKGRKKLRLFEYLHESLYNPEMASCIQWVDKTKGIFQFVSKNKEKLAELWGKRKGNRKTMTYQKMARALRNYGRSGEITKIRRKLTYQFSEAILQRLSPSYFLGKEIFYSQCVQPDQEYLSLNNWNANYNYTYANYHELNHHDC
# How it was run: as §1
# ELF4 = ELF4 (Homo sapiens, UniProt Q99607 1-663); conditions: protein: recombinant; tags: N-terminal GST; dsDNA, one strand shown
# Sequence of ELF4 (Q99607 whole entry): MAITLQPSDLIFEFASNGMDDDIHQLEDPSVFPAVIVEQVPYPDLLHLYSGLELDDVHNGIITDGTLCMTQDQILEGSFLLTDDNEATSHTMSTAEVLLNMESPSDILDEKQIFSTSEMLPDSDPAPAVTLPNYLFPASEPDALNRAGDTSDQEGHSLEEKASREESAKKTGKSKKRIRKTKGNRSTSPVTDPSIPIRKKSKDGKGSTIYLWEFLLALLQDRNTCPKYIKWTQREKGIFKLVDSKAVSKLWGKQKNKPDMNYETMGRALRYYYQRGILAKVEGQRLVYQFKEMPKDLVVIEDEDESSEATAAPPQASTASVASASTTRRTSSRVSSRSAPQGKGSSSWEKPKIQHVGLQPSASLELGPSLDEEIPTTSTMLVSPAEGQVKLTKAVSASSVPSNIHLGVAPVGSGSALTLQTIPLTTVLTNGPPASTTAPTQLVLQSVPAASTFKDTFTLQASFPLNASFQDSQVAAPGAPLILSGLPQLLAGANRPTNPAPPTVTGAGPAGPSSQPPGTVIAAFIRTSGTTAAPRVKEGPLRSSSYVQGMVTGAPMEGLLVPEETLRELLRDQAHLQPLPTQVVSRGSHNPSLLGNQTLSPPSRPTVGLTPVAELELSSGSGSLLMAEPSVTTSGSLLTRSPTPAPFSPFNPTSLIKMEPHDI
# How it was run: as §1
# ELK4 = target: T9, ELK4 (Homo sapiens, UniProt P28324-2 1-405); conditions: protein: recombinant; tags: N-terminal GST; dsDNA, one strand shown
# T9 sequence: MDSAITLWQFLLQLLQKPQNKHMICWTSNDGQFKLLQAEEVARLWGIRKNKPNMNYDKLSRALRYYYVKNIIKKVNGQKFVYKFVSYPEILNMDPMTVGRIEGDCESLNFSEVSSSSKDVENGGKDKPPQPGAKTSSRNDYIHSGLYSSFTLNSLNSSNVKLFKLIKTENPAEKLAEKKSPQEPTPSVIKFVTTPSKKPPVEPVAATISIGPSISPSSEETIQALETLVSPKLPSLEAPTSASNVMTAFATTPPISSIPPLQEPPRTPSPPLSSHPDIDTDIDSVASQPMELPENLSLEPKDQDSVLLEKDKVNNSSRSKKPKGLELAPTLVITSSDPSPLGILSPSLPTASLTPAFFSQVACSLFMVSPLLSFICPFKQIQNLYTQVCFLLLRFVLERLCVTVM
# How it was run: as §1
# ETV2 = target: T10, ETV2 (Homo sapiens, UniProt O00321 1-342); conditions: protein: recombinant; tags: N-terminal GST; dsDNA, one strand shown
# T10 sequence: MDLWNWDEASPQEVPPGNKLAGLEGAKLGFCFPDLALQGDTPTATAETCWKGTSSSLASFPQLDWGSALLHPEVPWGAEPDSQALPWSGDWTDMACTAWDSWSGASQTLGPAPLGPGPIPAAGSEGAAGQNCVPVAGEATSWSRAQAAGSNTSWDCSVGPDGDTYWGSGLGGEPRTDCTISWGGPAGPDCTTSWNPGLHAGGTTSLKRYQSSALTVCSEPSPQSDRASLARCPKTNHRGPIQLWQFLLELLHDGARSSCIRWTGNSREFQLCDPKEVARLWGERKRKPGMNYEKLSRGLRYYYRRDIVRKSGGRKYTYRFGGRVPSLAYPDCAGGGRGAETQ
# How it was run: as §1
# ELF3 = target: T11, ELF3 (Homo sapiens, UniProt P78545 1-371); conditions: protein: recombinant; tags: N-terminal GST; dsDNA, one strand shown
# T11 sequence: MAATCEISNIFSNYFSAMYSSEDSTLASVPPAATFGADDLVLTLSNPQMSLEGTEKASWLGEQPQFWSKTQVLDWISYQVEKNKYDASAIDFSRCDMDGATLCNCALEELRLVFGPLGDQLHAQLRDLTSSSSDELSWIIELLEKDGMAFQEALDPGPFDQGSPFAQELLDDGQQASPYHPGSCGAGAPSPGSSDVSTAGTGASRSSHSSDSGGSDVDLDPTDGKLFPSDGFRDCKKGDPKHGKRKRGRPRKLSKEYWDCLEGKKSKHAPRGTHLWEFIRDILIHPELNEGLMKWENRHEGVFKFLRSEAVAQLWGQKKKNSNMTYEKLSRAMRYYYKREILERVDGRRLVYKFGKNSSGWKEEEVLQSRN
# How it was run: as §1
# CRX = CRX (Homo sapiens, UniProt O43186 1-299); conditions: protein: recombinant; tags: N-terminal GST; dsDNA, one strand shown
# Sequence of CRX (O43186 whole entry): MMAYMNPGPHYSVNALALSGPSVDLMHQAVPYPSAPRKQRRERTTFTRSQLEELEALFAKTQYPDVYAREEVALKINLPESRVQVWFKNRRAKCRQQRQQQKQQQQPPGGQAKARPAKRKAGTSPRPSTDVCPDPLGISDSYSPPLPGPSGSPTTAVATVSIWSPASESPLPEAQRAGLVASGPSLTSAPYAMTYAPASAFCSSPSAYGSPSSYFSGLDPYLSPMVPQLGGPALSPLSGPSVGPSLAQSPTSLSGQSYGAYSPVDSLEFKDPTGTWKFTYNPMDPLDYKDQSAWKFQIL
# How it was run: as §1
# ETV1 = ETV1 (Homo sapiens, UniProt P50549 1-477); conditions: protein: recombinant; tags: N-terminal GST; dsDNA, one strand shown
# Sequence of ETV1 (P50549 whole entry): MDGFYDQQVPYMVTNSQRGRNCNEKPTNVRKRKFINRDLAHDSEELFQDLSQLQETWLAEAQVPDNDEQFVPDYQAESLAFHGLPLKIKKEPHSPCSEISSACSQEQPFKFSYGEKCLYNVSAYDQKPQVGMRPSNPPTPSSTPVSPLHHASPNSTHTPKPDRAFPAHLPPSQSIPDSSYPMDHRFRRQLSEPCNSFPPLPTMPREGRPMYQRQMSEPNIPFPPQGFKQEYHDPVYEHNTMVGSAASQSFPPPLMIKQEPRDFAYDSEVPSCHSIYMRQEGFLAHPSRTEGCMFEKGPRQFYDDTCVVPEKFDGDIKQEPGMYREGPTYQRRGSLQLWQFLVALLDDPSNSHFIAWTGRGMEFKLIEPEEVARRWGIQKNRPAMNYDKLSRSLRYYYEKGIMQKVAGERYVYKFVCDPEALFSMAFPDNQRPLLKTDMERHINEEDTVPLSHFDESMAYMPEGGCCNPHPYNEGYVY
# How it was run: as §1
sequence,measurement,setting,value
GCTTTC,binding signal,FLI1,"1.27 fold enrichment (6-mer frequency, TF over GST control)"
same,binding signal,ELK1,"1.22 fold enrichment (6-mer frequency, TF over GST control)"
same,binding signal,GABPA,"1.3 fold enrichment (6-mer frequency, TF over GST control)"
same,binding signal,ERG,"1.28 fold enrichment (6-mer frequency, TF over GST control)"
same,binding signal,ELF1,"1.32 fold enrichment (6-mer frequency, TF over GST control)"
same,binding signal,EHF,"1.34 fold enrichment (6-mer frequency, TF over GST control)"
same,binding signal,SPI1,"1.28 fold enrichment (6-mer frequency, TF over GST control)"
same,binding signal,SPIB,"1.27 fold enrichment (6-mer frequency, TF over GST control)"
same,binding signal,ELK3,"1.38 fold enrichment (6-mer frequency, TF over GST control)"
same,binding signal,FEV,"1.25 fold enrichment (6-mer frequency, TF over GST control)"
same,binding signal,ETV5,"1.24 fold enrichment (6-mer frequency, TF over GST control)"
same,binding signal,HSF1,"1.35 fold enrichment (6-mer frequency, TF over GST control)"
same,binding signal,SPIC,"1.06 fold enrichment (6-mer frequency, TF over GST control)"
same,binding signal,ELF4,"1.23 fold enrichment (6-mer frequency, TF over GST control)"
same,binding signal,ELK4,"1.26 fold enrichment (6-mer frequency, TF over GST control)"
same,binding signal,ETV2,"1.59 fold enrichment (6-mer frequency, TF over GST control)"
same,binding signal,ELF3,"1.47 fold enrichment (6-mer frequency, TF over GST control)"
same,binding signal,CRX,"1.33 fold enrichment (6-mer frequency, TF over GST control)"
same,binding signal,ETV1,"1.35 fold enrichment (6-mer frequency, TF over GST control)"
